According to PubChem BioAssay (NCATS):
Records with an inconclusive call do not appear. Values without a mark were called inactive. Calls of active or inactive are those of the source. Calls come from the whole dose curve; as a rule, active = well fitted curve in either direction with a large enough effect (not every such curve was filed as active); inconclusive = small, poorly fitted or top-dose-only effect, or another doubt; inactive = flat fitted curve, though single readings scatter.
% is set by controls: 0 for no effect and ±100 for the full control effect.

Test: Stat Signaling Pathway (AID 446);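 note: ME-180 cervical cancer cells given 40 pM IL-6 alongside compound; SIE-controlled beta-lactamase reporter measured as 460/530 nm FRET emission ratio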
Settings: ME-180 (cervical carcinoma) SIE beta-lactamase reporter, IL-6 stimulated, 5 h; at 17.2 µM (top of the series) unless noted
Summary of the method: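 IL-6/STAT signaling read in ME-180 cells via an SIE beta-lactamase reporter. Stimulus was 40 pM IL-6 (its AC50) for 5 hrs, so both activation and inhibition register.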
With CCc1ccc(-c2cn3nc(C)c(C)nc3n2)cc1 the activity, negative = inhibition was 11.8%. Work on CCOC(=O)c1[nH]c2ccc(OC)cc2c1NC(=O)CCN1CCC(C)CC1 yielded an activity, negative = inhibition of 8.76%. Molecule COc1ccc(OC)c2c(N)c(C#N)c(C(F)(F)C(F)(F)F)nc12 has an activity, negative = inhibition of 14%. Molecule CCC(=O)Nc1c(C#N)c2nc3ccccc3nc2n1C1CCCCC1 has an activity, negative = inhibition of 20.4%. Molecule N=c1c(C(=O)NCc2ccccc2)cc2c(=O)n3ccccc3nc2n1Cc1ccco1 has an activity, negative = inhibition of 19.8%. Work on CC(C)OCCCn1c(=N)c(C(N)=S)cc2c(=O)n3ccccc3nc21 yielded an activity, negative = inhibition of -1.51%. For CNc1oc(-c2ccccc2Cl)nc1C#N, the activity, negative = inhibition was -0.918%. For CCCCn1cnc2c(c1=O)c1nc3ccccc3nc1n2Cc1ccc2c(c1)OCO2, the activity, negative = inhibition was 10.3%. Molecule Cc1c(/C(O)=C2\C(=O)C(=O)N(CCCN(C)C)C2c2ccccc2)cnn1-c1ccccc1 (stereo not drawn) has an activity, negative = inhibition of 0.518%. In the case of CCCN(CCC)c1nc2ccccc2nc1C(C#N)C(=O)OC(C)COC (stereo not drawn), the activity, negative = inhibition was -20.4%. In the case of COc1nc(N(C)S(=O)(=O)c2ccc(C)cc2)nc(C)c1Cl, the activity, negative = inhibition was 5.02%. Work on CCCCCNC(=O)c1c(N)n(/N=C/c2ccco2)c2nc3ccccc3nc12 yielded an activity, negative = inhibition of 28.5%. In the case of Cc1nc(Sc2cccn2C)c(C(F)(F)F)c(=O)[nH]1, the activity, negative = inhibition was -1.21%. For CCCCCCc1cc2cc(-c3nnc(-c4ccccc4O)o3)c(=O)oc2cc1O, the activity, negative = inhibition was 73.1% [activator] (active). Molecule COc1ccc(-n2c(SCC(N)=O)nc3sc4c(c3c2=O)CCN(C)C4)cc1 has an activity, negative = inhibition of 2.19%. Cc1nnc2c(NC(C)C)nc3ccccc3n12 showed an activity, negative = inhibition of -12.6%. Molecule CCc1cc(=O)oc2c(CN3CCCC3)c(O)c(Cl)cc12 has an activity, negative = inhibition of 4.15%. Molecule O=C(c1ccc(=O)oc1)N1CCOCC1 has an activity, negative = inhibition of -0.795%. For CCOCCSc1nc2c(c(=O)[nH]c(=O)n2C)n1CCCc1ccccc1, the activity, negative = inhibition was -3.21%. Cc1ccccc1C(=O)c1ccc2c(c1)n(C)c(=O)n2C gave an activity, negative = inhibition of -15.6%. With CCCc1cc(=O)oc2c(CN3CCN(C)CC3)c(O)c(Cl)cc12 the activity, negative = inhibition was -1.37%. CCc1nc(N2CCCC2)c(C#N)c2c1CCCC2 gave an activity, negative = inhibition of -19.9%. Molecule c1ccc2c(c1)NC(c1ccncc1)n1c-2nc2ccccc21 (stereo not drawn) has an activity, negative = inhibition of -7.32%. Molecule COC(=O)c1[nH]c2cc(OC)ccc2c1NC(=O)CCN1CCCC(C)(C)C1 has an activity, negative = inhibition of 2.32%. Molecule CCOC(=O)c1sc2c(c1C)c(=O)c(C(=O)OCC)cn2CC has an activity, negative = inhibition of 6.04%. For CCC1(C)Cc2c(sc3c2c(=O)n(C)c2nnc(SCc4ccc5c(c4)OCO5)n32)CO1 (stereo not drawn), the activity, negative = inhibition was -3.34%. COCCNC(=O)c1c(N)n(/N=C/c2cccs2)c2nc3ccccc3nc12 showed an activity, negative = inhibition of 19.9%. With Cc1cccn2c(=O)c(/C=C(\C#N)S(=O)(=O)c3ccccc3)c(N3CCN(C)CC3)nc12 the activity, negative = inhibition was 3.87%. Molecule COc1ccc(C2=Nn3c(nnc3-c3ccccn3)SC2)cc1OC has an activity, negative = inhibition of -0.925%. Molecule CCCN(CCC)C(=O)CC(c1ccc(F)cc1)c1ccco1 (stereo not drawn) has an activity, negative = inhibition of -3.11%. CC(C)Oc1ccc(C(=O)CCN2CCCCC2)cc1 gave an activity, negative = inhibition of -10.9%. COc1cccc(/C(O)=C2/C(=O)C(=O)N(CCCN(C)C)C2c2cccc(Cl)c2)c1 (stereo not drawn) gave an activity, negative = inhibition of 5.04%. For CCN1CCN(c2nc3c(C)cccn3c(=O)c2/C=C(\C#N)S(=O)(=O)c2ccccc2)CC1, the activity, negative = inhibition was -5.71%.
